# According to PubChem BioAssay AID1159506 (National Center for Advancing Translational Sciences (NCATS), 2015):
# Whole data set: some 59,000 sequences, median the read-out near -0.00055, cut for the lowest 2% near -2. This excerpt belongs to a sample that is enriched for the lowest values.
# Experiment: Identification of proteins required for the processing of the EWS-FLI1 nascent transcript;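 further: robust z of luciferase light less the median z of siRNAs with the same seed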
# Conditions: TC32 Ewing sarcoma NR0B1-luc vs CMV-luc (EWS-FLI1 target promoter against control promoter), 48 h; screened at 20 nM (by protocol)
# Outline: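 Readout: OneGlo luminescence, 48 h post-transfection, TC32-NR0B1-luc vs TC32-CMV-luc in parallel. siRNA 20 nM final, RNAiMax lipid, 600 cells/well; z-score-MAD transformed, then seed-adjusted.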
row,Sequence,seed-corrected z-score
1,UAGACAACAUCAGUGAUCC against RPS8P4,0.47
2,UGAUAUAUGAAUUGGAGUC against CDKN3,-0.146
3,UUGGAGCAAAAUACAGUGG against NQO1,0.331
4,AUAGGUUUGUGAUCCAACC against AAED1,0.186
5,AAUAGGAUAAAUGUUCCGG against SMURF2,0.293
6,UCUACUUCUGUGGAUACUC against TALDO1,0.332
7,UCUCGUAUGAUAUAAUCUC against HCN1,0.749
8,UUCUUCAUUCCUGCUAGGC against EEF1B2P5,-0.108
9,UGACAUACUUCGUAAGUCC against ERLEC1,0.555
10,AAUGCUAUAAAAUCCGUGG against C11orf95,0.671
11,UGAUGCACGAGAAGAAGCC against KCNK3,-13.5
12,UACUCUUAAAGUGAUGUUA against PPP1R1C,0.297
13,UAAUUGCUGAUAUUCGAGC against EPB41L3,-0.247
14,UUCUAGAUUAUUAUAGGAC against LRFN5,-0.0413
15,AAGUUUAUAUACACUUUUG against NDUFS6,0.771
16,UACAUGUCAAAUGAGCUCC against KIR2DL5B,-2.25
17,AAGACUAUAAAUCAUGUAG against LMBRD1,-0.385
18,UCCGGAAUGUCGAUGCCCU against DUX5,-0.471
19,GUGUGCAUCAGAUGCUCUG against NUTM2F,1.15
20,UUAGCUGCAAUUGCCUUCU against ZWINT,-2.63
21,UGGUCAUUUGGUAUGAGGC against CAPRIN2,0.0796
22,AUAGGGUUUUACAUGAGGC against MYLK,-0.272
23,UAGACGUGCACGAACACGC against MOB3A,-0.135

row,Sequence,seed-corrected z-score
1,UUUGGUGCAAAGUCCAUGC against SKIV2L,-2.51
2,UACAGGCUAAAUACACUCC against ANAPC13,-2.73
3,AUUCUGAUCUAGGCGAUGG against C5orf15,-2.22
4,UCCCAAGUCGCUCAAGUUC against LOC389834,0.29
5,UAUUCACCCAGAACUGUUG against CYP24A1,0.031
6,UAAAGGUCAAGCAGUCAGU against PVRL4,0.651
7,UGAGGUACAGUGAACAAGG against TMEM110,-0.57
8,UGAUGGUCAACUUGAUGCC against LCK,-4.01
9,UGAACCACCAGGGUAUACG against CDH1,1.03
10,UGAUGAUCUACACUGAUUC against FAM91A1,-2.35
11,UUGUUUGCAGGUUCUACUU against DDX19B,-0.121
12,UUUCUGGUGACCCUUUUUC against TSG101,-0.683
13,AAUGUUUCCCACAUGGAUG against SMARCB1,-1.85
14,UUUGUUCCUUUUCGAGUUC against CCDC127,2.99
15,UCCAUGUUGUCGAUCAUCU against RGS9BP,-2.21
16,UUACUGUGCUGUCUAGACC against TMEM79,1.12
17,UAGGUUUUCUUCGUUGUCC against MIR503HG,0.872
18,UAUCUUUCUCAGGAGUUUG against OR2T10,-0.23
19,AUGGAGGUAAUGACGAUCA against UPK3B,-2.86
20,UACAGGGACACCACCUUGC against BOK,-0.14
21,AAAUGGAAAUUCUCGAUGU against HTN1,0.36
22,UGCAAUAGCAGAGUAUUCC against UBE2Q1,0.662
23,ACCUCUGCAUCUCUUGUUC against TCF23,-2.43

row,Sequence,seed-corrected z-score
1,ACAGUUUCGAAGGCGAAUG against ABCB9,-1.83
2,UCAUCAUCUAAUAAAGUCC against MRO,-3.11
3,UUUUGAGCCUCAGCACUCC against RGL3,-0.0402
4,AAUGUACAAGUGGUCAUUC against MAGED2,-2.83
5,AUAUCAUUUACUGACAUAG against DNAJB4,-0.41
6,UCAGAGCGAUUUUCAGUAC against KCTD21,0.306
7,ACAUAGGUUGGGUCGAUCC against XYLT2,-1.65
8,AGAUUGGUCAAAGCCUUUC against ZNF319,-2.3
9,UCCAGCUGAACUGUCACUC against TBX10,-0.201
10,UCCGAGUCAAUACUGUAUC against UIMC1,0.162
11,AAUGGAUUCAGUUACUUGC against TACSTD2,-0.0397
12,UACUUAACCGGGAAGCUAC against NUMB,-0.172
13,AAAUUUCACAGGUAAUAUG against OR13D1,-0.485
14,UCCGUUCAUAGUCUUCUCC against CSPP1,-2.12
15,UAAUGCAUCUUCAAAAUUC against LOC730338,0.94
16,UGAAUGCUGAGAACUGUGC against PAPPA2,-0.138
17,UCAAUUCAGACUGUAAUGC against PTPDC1,-0.0227
18,AUAUCUAUAAUACCCUCCG against APIP,0.416
19,AUAGUUUAUAAGUCCUAUC against CGRRF1,0.53
20,ACAAUUUCAAGCUCCUGUC against MAGOHB,-1.58
21,UGGUUAGCAAUGCAUAUUC against SV2C,0.364
22,UCCGGGUUCAGCAUGUCCA against ESPN,-0.679
23,AAUGCGACGAGACAAGAUG against WASF2,0.812

row,Sequence,seed-corrected z-score
1,UCAUCGCCUAUGUCGAUGC against ABCC11,0.255
2,AUGAUGUUCACGAUGAUGG against SYT7,-2.72
3,UAAGCGAAUAGGAUGCGCU against YWHAEP5,-1.53
4,UAGCCGACAAAACAACAUC against HEATR1,-0.424
5,UAUGUUGUCACUAGUCAGC against PNPLA7,-0.38
6,UGGAGAGUAUGGGUAGUCG against CDC34,-1.87
7,UACAGGGCAAUGAACAGGG against FGR,0.274
8,AUCGAUCUAGUUUAAUUCC against DGKE,-0.537
9,UAGUGUACUCUAGAGCCCG against PLEKHG4,0.519
10,UCUUGAAUUGAGCAAGUCC against MGAT5,0.401
11,UCUAGUAUUACUGCUACUG against DDHD2,0.72
12,AUGCAAGUAACUGAGAUCG against CLEC14A,-1.2
13,UAAGUUCACUGUUCCAUAU against EDEM2,0.761
14,AAAACUACCGUUUGUGCAU against RPS27,0.994
15,UAUAACUUGAGAGUAGCUC against POPDC2,0.283
16,AUAGUAAAACCAAUUACCC against OR2J2,-2.15
17,UUUGAGUAGAGCAGCAUCC against SENP3,-2.41
18,AAAGGGAUGCUCCAAGCGC against NME3,0.482
19,UUUAUCCUCAAAACUCUCC against C6orf10,0.952
20,AACGAAGCAAGCAUGGUCC against LARP6,-0.832
21,AACAGGCUCAGGGAUAUUG against MORN2,-1.84
22,AUUGAUGUAAUCUCCGUCC against PTPN7,-1.34
23,UAUGGUGUAAGUUUUCGGG against FARSB,0.451

row,Sequence,seed-corrected z-score
1,UCUGGUUCUUUGUAAAGGC against S100A11P1,-2.25
2,UUAGGUCUCUGAAGUUUUC against NUTM2A-AS1,-0.188
3,UUCUUUUCCAGGUACGUGA against CCDC105,-0.394
4,AGACUGUAAAAGAUCUGUG against CCDC106,-0.709
5,AUAGUUAUUCUUGUCGGGC against HVCN1,-0.696
6,UGCCGUUUCAUCUUGUACC against NKX2-4,-2.69
7,UUCUGAGUAAUCUACAAUG against RHOT1,0.1
8,AUAUCUUCGAAAGUAAAUC against RPF2P1,1.14
9,UUAGCAUCUGCAGCAUUCU against RBMY2DP,-0.255
10,UUUGUUGCAGAAUACAUAG against CTH,-13.9
11,UCAGGUGCAAUUGGGAGCU against TCEB1P3,-2.71
12,UUCUUGAAAUCCAACCACC against ACSM6,0.592
13,AUAGGUCUGACUCAGCUGC against CCDC155,-2.23
14,UUUGAGUCCACCACGAAGC against MYH3,-0.0465
15,UUCAUGACAAAGCUUGACC against PFN1P3,-0.053
16,UUUCUUACACCAUGAGACG against INTS4,-0.309
17,UCAGCUAACAAAGAGUCGC against STAG3,0.617
18,CGCGUACUGACGGAAACAC against RPS29P3,0.649
19,UGCUUUGCAAUGAUCUCUC against HNRNPM,-2.32
20,UACAUUGUAGCAGAUGUUG against ACSS2,-0.36
21,UUCUUUAGACUGUCCAGCG against KLHL6,-2.04
22,UUCGCAUUGCUUCUAACUC against UACA,0.538
23,UUUGUUACUUUGUCCAUUC against ARMC9,-0.253

row,Sequence,seed-corrected z-score
1,AGUGAAUCGAGAGCAAUGG against ELP5,0.672
2,UAAAUCUGCUUAUCUCUUC against TFAM,-0.445
3,UCAGGGUGCAGCAUGAAUC against LOC338667,0.765
4,UCUCUUCAGAGCGUGCACC against ANKRD54,-0.161
5,UACAUGCUCCGCACAGUCC against NOTCH1,-0.17
6,UUCCUUAACCCAUCUACAG against C2orf49,0.273
7,UACAAGAAUAGUCACAAUG against OR5H1,0.319
8,UCUGUGAACACCGGCAUGU against NCLN,2.18
9,AUUCUGUUCAAACAUCUGG against EXOC3,-2.38
10,UUGCUAUUCCUCCUGGUAG against IRF2BP2,-0.0854
11,UCAAAGGUCACGGUCAGGA against PRDM15,-1
12,UUCAGACUUGUUUUCACCC against POU1F1,-0.00706
13,UUCUUUAUUGAGUGCAUGG against KLK6,-1.38
14,UAACGUAUAGCUACAACUC against MED23,0.49
15,ACCGUUUAAACUGAGACCC against FILIP1,1.11
16,AUACUACUUACAACCGGGC against SON,1.15
17,UAGCAGAUGAGAGACUAUG against MRPS24,-0.269
18,UCAGCGAACAUGUCCAGGG against CD2BP2,0.587
